# Active and inactive are the calls of the source.
# What was measured:
# [1] = compounds binding Alexa647 anti-His antibody – biochemical, small-molecule microarray, 635 nm fluorescence, artefact control for SMM control protein annotation, primary screen (AID 1128); conditions: higher = more signal;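 further: score merges feature fluorescence with signal-to-noise for each printed compound spot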
# [2] = system: Human papillomavirus type 1a E7 protein (residues 1-88); test: HPV1a E7 small-molecule binders, primary screen, biochemical, small-molecule microarray, residues 1-88, 635 nm (AID 1129); conditions: small-molecule microarray binding, fluorescence 635 nm; higher = more signal
# [3] = target: Focal adhesion kinase 1 (Homo sapiens) (UniProt Q05397); test: PTK2 protein binding on printed compound slides – biochemical, small-molecule microarray, 635/667 nm fluorescence, BSA, DTT, primary screen (AID 1130); conditions: 635 nm fluorescence, higher = more signal;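 further: composite of spot emission at 667 nm and signal to noise over triplicate slides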
# Sequence of Focal adhesion kinase 1 (Homo sapiens) (Q05397 whole entry, looked up): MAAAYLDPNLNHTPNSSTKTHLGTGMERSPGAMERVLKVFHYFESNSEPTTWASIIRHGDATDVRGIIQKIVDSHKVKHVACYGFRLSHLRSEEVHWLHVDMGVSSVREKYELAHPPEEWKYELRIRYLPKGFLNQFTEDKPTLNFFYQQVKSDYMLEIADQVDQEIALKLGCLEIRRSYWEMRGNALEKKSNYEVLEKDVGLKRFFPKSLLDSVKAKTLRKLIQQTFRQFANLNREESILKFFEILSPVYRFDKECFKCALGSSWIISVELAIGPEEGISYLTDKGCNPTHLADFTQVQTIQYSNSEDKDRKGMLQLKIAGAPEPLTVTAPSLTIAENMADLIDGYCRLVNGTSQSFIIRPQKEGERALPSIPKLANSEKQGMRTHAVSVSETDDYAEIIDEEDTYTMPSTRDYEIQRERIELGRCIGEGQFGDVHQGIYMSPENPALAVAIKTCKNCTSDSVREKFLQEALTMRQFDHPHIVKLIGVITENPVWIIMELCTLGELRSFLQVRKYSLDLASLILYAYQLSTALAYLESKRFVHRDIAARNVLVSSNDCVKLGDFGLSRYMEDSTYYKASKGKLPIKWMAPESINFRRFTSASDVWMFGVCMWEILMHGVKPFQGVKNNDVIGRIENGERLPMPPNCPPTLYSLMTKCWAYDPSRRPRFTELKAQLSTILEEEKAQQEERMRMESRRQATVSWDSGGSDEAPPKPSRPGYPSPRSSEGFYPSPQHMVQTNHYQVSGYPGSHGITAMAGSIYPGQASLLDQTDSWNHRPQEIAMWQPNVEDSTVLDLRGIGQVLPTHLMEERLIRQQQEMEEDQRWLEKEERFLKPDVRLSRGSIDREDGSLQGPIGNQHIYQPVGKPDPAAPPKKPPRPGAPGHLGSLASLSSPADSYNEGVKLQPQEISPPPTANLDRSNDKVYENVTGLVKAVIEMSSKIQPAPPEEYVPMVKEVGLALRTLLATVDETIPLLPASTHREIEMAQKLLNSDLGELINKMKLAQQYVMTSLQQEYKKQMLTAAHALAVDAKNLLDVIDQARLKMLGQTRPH
# [4] = system: Fibrinogen (Alexa647-labelled); test: Alexa647-fibrinogen binding to printed small molecules – biochemical, small-molecule microarray, 635/667 nm fluorescence, artefact control for SMM control-protein annotation, profiling panel (AID 1131); conditions: fibrinogen-A647 binding fluorescence, higher = more signal;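 further: z-score merges 667 nm fluorescence with per-spot signal-to-noise over triplicate slides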
# [5] = target: Follistatin (Homo sapiens) (UniProt P19883); test: FST protein binding to printed compounds – biochemical, small-molecule microarray, 635/667 nm fluorescence, primary screen (AID 1132); conditions: 635 nm fluorescence, higher = more signal
# Sequence of Follistatin (Homo sapiens) (P19883 whole entry, looked up): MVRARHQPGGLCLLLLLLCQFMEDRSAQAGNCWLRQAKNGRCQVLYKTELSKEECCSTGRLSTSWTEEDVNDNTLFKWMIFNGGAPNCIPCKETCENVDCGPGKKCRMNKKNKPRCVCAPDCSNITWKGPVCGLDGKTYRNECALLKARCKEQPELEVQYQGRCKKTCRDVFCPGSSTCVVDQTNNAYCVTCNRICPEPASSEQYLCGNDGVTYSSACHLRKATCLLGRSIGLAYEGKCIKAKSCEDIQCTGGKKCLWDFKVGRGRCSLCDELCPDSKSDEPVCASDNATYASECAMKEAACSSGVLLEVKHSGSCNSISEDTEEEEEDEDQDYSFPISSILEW
# [6] = target: Fibroblast growth factor 2 (Homo sapiens) (UniProt P09038); test: basic fibroblast growth factor binding to printed compounds – biochemical, small-molecule microarray, 635/667 nm fluorescence, primary screen (AID 1133); conditions: FGF2, fluorescence 635/667, higher = more signal
# Sequence of Fibroblast growth factor 2 (Homo sapiens) (P09038 whole entry, looked up): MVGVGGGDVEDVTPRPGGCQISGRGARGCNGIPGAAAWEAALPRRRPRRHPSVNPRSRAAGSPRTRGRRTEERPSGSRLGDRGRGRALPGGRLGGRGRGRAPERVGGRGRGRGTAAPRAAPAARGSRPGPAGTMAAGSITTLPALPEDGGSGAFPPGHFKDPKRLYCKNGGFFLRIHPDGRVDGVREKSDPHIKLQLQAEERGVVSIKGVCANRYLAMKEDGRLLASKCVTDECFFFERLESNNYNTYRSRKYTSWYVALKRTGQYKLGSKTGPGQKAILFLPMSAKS
# [7] = JC-1 mitochondrial potential readout, lung cancer cells – cell-based, A549, JC-1 fluorescence, basal, 24 h, 100 nL, profiling panel (AID 1138); conditions: higher = more signal;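 further: A549 lung adenocarcinoma cells under basal conditions with no added stimulus; test concentration not given here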
# Lefty1 = Lefty1 protein binding to printed compounds – biochemical, small-molecule microarray, 635/667 nm fluorescence, primary screen (AID 1139); conditions: fluorescence 635/667, higher = more signal
# [8] = system: wheat germ agglutinin (Triticum aestivum), Alexa647-labelled; test: Alexa647-WGA lectin binding to printed small molecules – biochemical, small-molecule microarray, 635/667 nm fluorescence, artefact control for SMM control-protein annotation, profiling panel (AID 1140); conditions: WGA-A647 binding, 635 nm fluorescence, higher = more signal;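 further: score merges 667 nm feature emission with signal to noise over triplicate slides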
# [9] = target: Luciferin 4-monooxygenase (Photinus pyralis) (UniProt P08659); test: inhibition of purified Photinus pyralis luciferase – biochemical, luminescence, purified enzyme, 2006 set, primary screen (AID 1141); conditions: purified firefly luciferase, SteadyGlo luminescence, 30 min; higher = more signal, called active from +8 up or from −8 down;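 further: cell-free assay with purified firefly luciferase at 100 ng per well in PBS; test concentration not given here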
# Sequence of Luciferin 4-monooxygenase (Photinus pyralis) (P08659 whole entry, looked up): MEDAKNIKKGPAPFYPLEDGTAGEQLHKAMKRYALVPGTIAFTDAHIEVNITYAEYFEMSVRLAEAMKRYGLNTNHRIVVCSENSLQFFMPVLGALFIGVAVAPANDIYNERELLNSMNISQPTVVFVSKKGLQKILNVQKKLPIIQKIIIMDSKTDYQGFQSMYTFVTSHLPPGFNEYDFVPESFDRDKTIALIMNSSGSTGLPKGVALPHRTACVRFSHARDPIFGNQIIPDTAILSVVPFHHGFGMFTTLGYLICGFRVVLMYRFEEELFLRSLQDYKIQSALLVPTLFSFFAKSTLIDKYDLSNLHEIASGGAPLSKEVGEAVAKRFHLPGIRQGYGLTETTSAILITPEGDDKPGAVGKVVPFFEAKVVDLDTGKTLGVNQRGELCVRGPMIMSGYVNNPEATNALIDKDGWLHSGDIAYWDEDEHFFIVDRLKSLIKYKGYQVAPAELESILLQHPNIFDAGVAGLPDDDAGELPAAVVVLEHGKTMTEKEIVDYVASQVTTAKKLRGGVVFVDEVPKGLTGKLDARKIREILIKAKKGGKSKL
SMILES,composite z-score [1],composite z-score [2],composite z-score [3],composite z-score [4],composite z-score [5],composite z-score [6],z-score [7],composite z-score (Lefty1),composite z-score [8],z-score [9]
NC(=O)[C@H]1[C@@H]2C(=O)O[C@@H](c3ccccc3)[C@@H](c3ccccc3)N2[C@@H](c2ccc(O)cc2)[C@]12C(=O)Nc1ccc(C#CCCO)cc12,2.14,-1.66,-0.574,-1.74,-0.458,-0.581,-1.14,-0.997,-1.4,-0.0824 (inactive)
COC(=O)[C@@]1(Cc2ccccc2)[C@H]2c3cc(C(=O)N4CCCC4)n(CCN4CNCC4=O)c3C[C@H]2CN1C(=O)c1ccccc1,0.361,1.21,1.72,0.728,0.257,-0.709,0.791,-0.0783,0.342,2.42 (inactive)
C=CCC(OC(C)=O)[C@@H]1[C@@H](N(Cc2ccc(-c3cccc(C(F)(F)F)c3)o2)C(=O)Cc2ccc(F)cc2)c2cc(OCCCO)ccc2N1C(=O)c1ccc(-c2ccccc2)cc1 (stereo not given in full),-0.656,-0.922,-0.131,-0.531,0.16,-0.246,1.74,-0.173,0.294,-0.306 (inactive)
C=CC[C@]1(C(=O)O)N=C(c2ccc(OCCCO)cc2)O[C@H]1c1ccccc1N=[N+]=[N-],0.258,-0.171,0.0806,-0.17,-0.0493,-0.124,1.28,-1.09,0.0828,-12.3 (active)
CCCCCCc1nc(-c2cc(C)c(OC)c(C)c2)cc2c1[Si](C(C)C)(C(C)C)O[C@H]2c1ccccc1,-0.36,-0.341,-0.272,-0.399,0.0128,-0.683,-0.705,-0.0906,-0.372,0.844 (inactive)
CO[C@H]1O[C@H](CO)[C@@H](OC(=O)Nc2ccccc2)[C@H](OC(=O)Nc2ccc3c(c2)OCO3)[C@@H]1OC(=O)Nc1ccc2c(c1)OCO2,2.53,1.2,1.02,0.771,0.87,0.0385,1.18,0.563,1.21,-5.6 (inactive)
CCCC=C(CCC)[C@@H](NC(=O)c1ccccc1)c1ccccc1,-0.697,0.3,1.04,-0.602,-0.536,-0.846,-1.52,-0.614,-0.677,0.0419 (inactive)
CCCCO[C@H]1C[C@H]2C(Br)=C[C@@]1(CO)C(=O)[C@]21CO1,-0.487,-0.153,0.692,-0.46,0.452,0.0225,0.826,0.641,-0.283,-0.553 (inactive)
CC(C)N1CC=CC23O[C@@H]4/C=C\CCCOC(=O)C4[C@H]2C(=O)N(CCO)[C@@H]3C1=O (stereo not given in full),-0.548,-0.328,0.339,-0.508,-0.544,-0.635,1.77,0.225,-0.505,-1.68 (inactive)
Cc1ccc(N2C(=O)c3ccccc3[C@@H](C(=O)NCc3ccccc3)[C@@H]2c2ccc(CO)cc2)nc1,-0.841,-1.26,-0.289,-1.15,1.33,0.0049,1.35,-0.114,-1.19,-0.635 (inactive)
CO[C@H]1O[C@H](CO)[C@@H](OC(=O)Nc2ccc(Oc3ccccc3)cc2)[C@H](OC(=O)Nc2ccccc2-c2ccccc2)[C@H]1OC(=O)Nc1ccccc1-c1ccccc1,2.31,1.24,1.62,0.98,0.95,0.938,-1.28,0.62,1.38,-1.02 (inactive)
CO[C@H]1COC(=O)[C@H](C)COC(=O)[C@H](Cc2ccccc2)NC(=O)CC=C[C@H]1C,-0.384,-1.55,0.195,-1.04,1.42,0.807,1.71,1.16,-1.5,-1.14 (inactive)
C[C@@H]1NC(=O)CC=C[C@@H](C)[C@@H]2C=C[C@H](O)[C@@H](COC(=O)[C@H](C)NC(=O)CC=C[C@@H](C)[C@@H]3C=C[C@H](O)[C@@H](COC1=O)O3)O2,-0.689,-0.453,0.365,-0.917,1.29,0.859,-0.0173,1.41,-0.833,-0.595 (inactive)
C#CCCCON=C1C[C@@H](O)[C@@H](O)[C@@H]2[C@@H]3C(=O)N(Cc4ccc5c(c4)OCO5)C(=O)[C@@H]3CC[C@@H]12,2.73,0.226,-0.0967,0.903,0.669,0.0999,0.505,0.847,1.14,0.76 (inactive)
CC(C)C[C@@H]1NC(=O)[C@H](CC(C)C)NC(=O)[C@@]23C(=O)N[C@@H](Cc4ccccc4)C2[C@H](C)[C@@]2(C)O[C@H]2C3/C=C/CC/C=C/CNC1=O (stereo not given in full),0.239,0.329,0.427,0.722,0.758,0.319,0.234,1.01,0.265,0.244 (inactive)
